Reference: PubChem BioAssay (NCI)
This is part of a sample that, as a whole, favours compounds with a hit. Of some 83,000 tested, about 20% had one in any assay.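 Single-concentration screen, 48 h exposure, 96-well plates. Endpoint: percent growth. Below 10 = active.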 Values without a mark were called inactive. The source made the active and inactive calls.

Columns and labels:
Assay in all cases: NCI-60 one-dose screen, 48 h (100 = growth as untreated, 0 = no growth, -100 = all killed)
[1] = tested on: RPMI-8226 leukemia; settings: 10 µM
[2] = tested on: OVCAR-8 ovarian; settings: 10 µM unless noted
[3] = tested on: OVCAR-5 ovarian; settings: 10 µM unless noted
[4] = tested on: OVCAR-4 ovarian; settings: 10 µM unless noted
[5] = tested on: SK-OV-3 ovarian; settings: 10 µM
[6] = tested on: IGROV1 ovarian; settings: 10 µM unless noted
[7] = tested on: OVCAR-3 ovarian; settings: 10 µM unless noted
[8] = tested on: HS 578T breast; settings: 10 µM unless noted
[9] = tested on: NCI/ADR-RES ovarian; settings: 10 µM unless noted
[10] = tested on: T-47D breast; settings: 10 µM
[11] = tested on: BT-549 breast; settings: 10 µM unless noted
[12] = tested on: MDA-MB-435 melanoma; settings: 10 µM unless noted
[13] = tested on: SW-620 colon; settings: 10 µM unless noted
[14] = tested on: HCT-116 colon; settings: 10 µM unless noted
[15] = tested on: HCC-2998 colon; settings: 10 µM unless noted
[16] = tested on: KM12 colon; settings: 10 µM unless noted
[17] = tested on: MCF7 breast; settings: 10 µM unless noted
[18] = tested on: SR leukemia; settings: 10 µM unless noted

`CCCC1=NNC(=O)C1` was tested, and the growth [1] was 100%, the growth [2] was 102% and the growth [3] was 103%. It also gave a growth [4] of 106%, a growth [5] of 104% and a growth [6] of 103%. The growth [7] was 120%, the growth [8] was 110% and the growth [9] was 115%. The growth [10] was 101%, the growth [11] was 99.2% and the growth [12] was 98.5%. It also gave a growth [13] of 99.8%, a growth [14] of 98.5% and a growth [15] of 119%. For the same compound, the growth [16] was 117%.

`CN1CCN(c2nc(-c3ccncc3)nc3sc4c(c23)CCCCCC4)CC1` was tested, and the growth [1] was 69%, the growth [2] was 82.9% and the growth [3] was 81.3%. For the same compound, the growth [4] was 71.7%, the growth [5] was 72.9% and the growth [6] was 76.2%. The growth [7] was 93.5%, the growth [8] was 5.17% (active) and the growth [9] was 64.9%. For the same compound, the growth [10] was 90.9%, the growth [11] was 44.3% and the growth [12] was 77.7%. The growth [13] was 77.1%, the growth [17] was 60.6% and the growth [14] was 56.5%. It also gave a growth [15] of 37.4% and a growth [16] of 90.9%.

In the case of `Cl.Fc1c[c-]c(-c2ccccn2)c(F)c1.[Pt].c1ccc([PH+](CC[PH+](c2ccccc2)c2ccccc2)c2ccccc2)cc1`, the growth [18] is reported as -6.03% (active), the growth [2] is reported as -29.1% (active) and the growth [4] is reported as -87.8% (active). For the same compound, the growth [6] was -75.5% (active), the growth [7] was -97.2% (active) and the growth [8] was -44.6% (active). For the same compound, the growth [9] was -35.4% (active), the growth [10] was -65.2% (active) and the growth [11] was -69.2% (active). The growth [12] was -91.9% (active), the growth [13] was -88.8% (active) and the growth [17] was -74.7% (active). For the same compound, the growth [14] was -90.4% (active), the growth [15] was -82.9% (active) and the growth [16] was -89.1% (active).

In the case of `Cc1ccccc1-n1nnc(C(=O)Nc2ccc(-c3ccccc3)cn2)c1C`, the growth [18] is reported as 16% [50 µM], the growth [2] is reported as 41.2% [50 µM] and the growth [3] is reported as 87.1% [50 µM]. It also gave a growth [4] of 11.5% [50 µM], a growth [6] of 71% [50 µM] and a growth [7] of 68.8% [50 µM]. For the same compound, the growth [8] was 90% [50 µM], the growth [9] was 33.3% [50 µM] and the growth [11] was 50.7% [50 µM]. It also gave a growth [12] of 23.8% [50 µM], a growth [17] of 24.3% [50 µM] and a growth [14] of 31.3% [50 µM]. It also gave a growth [15] of 73.9% [50 µM] and a growth [16] of 53% [50 µM].

Compound `C=CCCCCCCCCC(=O)[O-].C=CCCCCCCCCC(=O)[O-].[Zn+2]` has a growth [18] of 91.1% and a growth [10] of 112%.

`O=[N+]([O-])c1ccc(O)c2ncccc12` gave a growth [1] of 52.4%, a growth [2] of 25.3% and a growth [3] of 89.8%. The growth [4] was 33.8%, the growth [5] was 75.2% and the growth [6] was 29.1%. The growth [7] was 11.1%, the growth [8] was 74.2% and the growth [9] was 22.9%. The growth [10] was 30.4%, the growth [11] was 55.2% and the growth [12] was 43.8%. The growth [13] was 32.6%, the growth [17] was 35.2% and the growth [14] was 17.1%. It also gave a growth [15] of 51.6% and a growth [16] of 35.5%.

Compound `COc1cc(C(=O)N(C(C)C)C2CCCCC2)cc(OC)c1OC` has a growth [1] of 88.5%, a growth [2] of 90.3% and a growth [3] of 109%. It also gave a growth [4] of 107%, a growth [5] of 91.3% and a growth [6] of 105%. It also gave a growth [7] of 113%, a growth [8] of 102% and a growth [10] of 107%. For the same compound, the growth [11] was 143%, the growth [12] was 107% and the growth [13] was 107%. For the same compound, the growth [17] was 86.2% and the growth [14] was 122%.

Compound `CCC(C)[C@H]1O[C@]2(CC[C@@H]1C)C[C@@H]1C[C@@H](C/C=C(\C)[C@@H](OC3C[C@H](OC)C(O[C@H]4C[C@H](OC)[C@@H](O)[C@H](C)O4)[C@H](C)O3)[C@@H](C)/C=C/C=C3\CO[C@@H]4[C@H](O)C(C)=C[C@@H](C(=O)O1)[C@]34O)O2` (stereo not given in full) has a growth [2] of 42.4%, a growth [3] of 24.4% and a growth [5] of 50.8%. For the same compound, the growth [6] was 27.3%, the growth [7] was -26.5% (active) and the growth [8] was 26%. The growth [9] was 7.07% (active), the growth [10] was 18.1% and the growth [11] was -26.3% (active). The growth [12] was 3.2% (active), the growth [13] was 18.5% and the growth [17] was 6.74% (active). For the same compound, the growth [14] was -89.2% (active), the growth [15] was -82.3% (active) and the growth [16] was -11.8% (active).
